# Source: the supplement of paper PMC11732987, “Enantioselective OTUD7B fragment discovery through chemoproteomics screening and high-throughput optimisation” (Communications Chemistry, 2025)
# Unmarked numbers belong to inactive results.
# Legend:
# Assay in all cases: log2 ratio of Biotin-Ahx-Ub-VS probe labelling (fragment/DMSO); higher = less target engagement (more negative = stronger competition), active = hit call of the paper (q ≤ 0.05, log2 ratio ≤ -1)
# Conditions in all cases: compound concentration: 200 uM; treatment time: 3 h
# OTUD6B = molecular target: T1, OTUD6B (UniProt Q8N6M0)
# T1 sequence (whole entry): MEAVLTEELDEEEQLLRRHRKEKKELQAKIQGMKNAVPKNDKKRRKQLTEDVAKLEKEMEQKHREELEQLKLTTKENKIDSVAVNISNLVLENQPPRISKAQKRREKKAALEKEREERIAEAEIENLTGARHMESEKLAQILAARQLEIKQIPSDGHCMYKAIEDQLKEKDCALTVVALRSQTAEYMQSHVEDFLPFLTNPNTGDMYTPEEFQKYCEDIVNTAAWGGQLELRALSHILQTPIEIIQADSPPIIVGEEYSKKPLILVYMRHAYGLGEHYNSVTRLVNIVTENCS
# How it was run: (§1)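 Average log2 ratios of fragment over vehicle were obtained by unpaired t-test from global-median-normalised Spectronaut label-free quantities. Proteins with ≥2 unique peptides were included. HEK293T lysate (495 µg per sample) was treated in triplicate with fragment at 200 µM or vehicle for 3 h, then with Biotin-Ahx-Ub-VS at 0.5 µM final for 1 h, and labelled DUBs were NeutrAvidin-enriched and run by diaPASEF LC-MS/MS.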
# OTUD7B = molecular target: T2, OTUD7B (UniProt Q6GQQ9)
# T2 sequence (whole entry): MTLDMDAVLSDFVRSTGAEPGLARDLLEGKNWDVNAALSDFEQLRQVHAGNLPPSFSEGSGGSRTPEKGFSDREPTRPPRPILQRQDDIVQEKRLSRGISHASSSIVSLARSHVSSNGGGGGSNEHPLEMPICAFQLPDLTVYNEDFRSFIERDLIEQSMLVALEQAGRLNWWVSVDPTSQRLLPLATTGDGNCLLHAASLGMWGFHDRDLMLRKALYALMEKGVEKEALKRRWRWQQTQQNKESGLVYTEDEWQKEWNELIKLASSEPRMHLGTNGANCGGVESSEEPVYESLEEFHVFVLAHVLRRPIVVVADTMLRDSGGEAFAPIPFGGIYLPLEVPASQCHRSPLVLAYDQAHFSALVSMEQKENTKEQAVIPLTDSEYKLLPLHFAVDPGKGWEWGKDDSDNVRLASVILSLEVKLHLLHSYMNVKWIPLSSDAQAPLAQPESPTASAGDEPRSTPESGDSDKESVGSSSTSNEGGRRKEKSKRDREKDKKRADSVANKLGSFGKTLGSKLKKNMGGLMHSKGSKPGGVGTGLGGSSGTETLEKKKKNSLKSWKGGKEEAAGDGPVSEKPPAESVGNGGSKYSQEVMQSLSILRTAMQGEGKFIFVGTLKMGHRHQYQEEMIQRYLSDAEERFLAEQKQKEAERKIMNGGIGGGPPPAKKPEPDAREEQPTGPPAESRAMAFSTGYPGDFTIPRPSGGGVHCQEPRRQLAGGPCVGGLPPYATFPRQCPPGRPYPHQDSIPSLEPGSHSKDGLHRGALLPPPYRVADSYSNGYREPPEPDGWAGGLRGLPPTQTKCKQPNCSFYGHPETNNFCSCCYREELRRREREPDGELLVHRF
# How it was run: as §1
# PRPF8 = PRPF8 (UniProt Q6P2Q9)
# How it was run: as §1
# PSMD7 = molecular target: T3, PSMD7 (UniProt P51665)
# T3 sequence (whole entry): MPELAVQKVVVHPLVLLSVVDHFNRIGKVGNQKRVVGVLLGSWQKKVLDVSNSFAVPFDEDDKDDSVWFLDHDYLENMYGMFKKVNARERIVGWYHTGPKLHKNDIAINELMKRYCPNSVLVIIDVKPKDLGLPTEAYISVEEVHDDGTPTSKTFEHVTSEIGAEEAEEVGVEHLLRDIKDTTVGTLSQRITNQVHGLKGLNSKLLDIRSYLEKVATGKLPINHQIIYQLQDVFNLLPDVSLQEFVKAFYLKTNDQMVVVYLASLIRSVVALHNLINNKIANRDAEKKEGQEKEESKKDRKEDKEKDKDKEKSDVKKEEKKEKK
# How it was run: as §1
# UCHL1 = UCHL1 (UniProt P09936)
# How it was run: as §1
# UCHL3 = molecular target: T4, UCHL3 (UniProt P15374)
# T4 sequence (whole entry): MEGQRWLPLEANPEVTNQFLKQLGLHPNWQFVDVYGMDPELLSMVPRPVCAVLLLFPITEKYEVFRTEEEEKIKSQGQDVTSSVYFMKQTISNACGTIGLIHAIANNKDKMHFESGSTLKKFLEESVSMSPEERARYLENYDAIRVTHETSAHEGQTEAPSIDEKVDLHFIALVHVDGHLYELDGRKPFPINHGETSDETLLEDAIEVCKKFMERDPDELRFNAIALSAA
# How it was run: as §1
# UCHL5 = molecular target: T5, UCHL5 (UniProt Q9Y5K5)
# T5 sequence (whole entry): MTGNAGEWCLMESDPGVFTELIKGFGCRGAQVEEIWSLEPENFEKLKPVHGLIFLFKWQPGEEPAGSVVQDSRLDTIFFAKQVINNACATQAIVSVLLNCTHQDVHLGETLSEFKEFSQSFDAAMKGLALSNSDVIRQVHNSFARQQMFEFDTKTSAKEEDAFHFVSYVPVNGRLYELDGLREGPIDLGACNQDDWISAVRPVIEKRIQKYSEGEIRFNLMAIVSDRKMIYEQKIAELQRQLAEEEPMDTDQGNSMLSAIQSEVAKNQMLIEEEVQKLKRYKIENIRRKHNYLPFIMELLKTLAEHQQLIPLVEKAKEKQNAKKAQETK
# How it was run: as §1
# USP10 = USP10 (UniProt Q14694)
# How it was run: as §1
# USP15 = molecular target: T6, USP15 (UniProt Q9Y4E8)
# T6 sequence (whole entry): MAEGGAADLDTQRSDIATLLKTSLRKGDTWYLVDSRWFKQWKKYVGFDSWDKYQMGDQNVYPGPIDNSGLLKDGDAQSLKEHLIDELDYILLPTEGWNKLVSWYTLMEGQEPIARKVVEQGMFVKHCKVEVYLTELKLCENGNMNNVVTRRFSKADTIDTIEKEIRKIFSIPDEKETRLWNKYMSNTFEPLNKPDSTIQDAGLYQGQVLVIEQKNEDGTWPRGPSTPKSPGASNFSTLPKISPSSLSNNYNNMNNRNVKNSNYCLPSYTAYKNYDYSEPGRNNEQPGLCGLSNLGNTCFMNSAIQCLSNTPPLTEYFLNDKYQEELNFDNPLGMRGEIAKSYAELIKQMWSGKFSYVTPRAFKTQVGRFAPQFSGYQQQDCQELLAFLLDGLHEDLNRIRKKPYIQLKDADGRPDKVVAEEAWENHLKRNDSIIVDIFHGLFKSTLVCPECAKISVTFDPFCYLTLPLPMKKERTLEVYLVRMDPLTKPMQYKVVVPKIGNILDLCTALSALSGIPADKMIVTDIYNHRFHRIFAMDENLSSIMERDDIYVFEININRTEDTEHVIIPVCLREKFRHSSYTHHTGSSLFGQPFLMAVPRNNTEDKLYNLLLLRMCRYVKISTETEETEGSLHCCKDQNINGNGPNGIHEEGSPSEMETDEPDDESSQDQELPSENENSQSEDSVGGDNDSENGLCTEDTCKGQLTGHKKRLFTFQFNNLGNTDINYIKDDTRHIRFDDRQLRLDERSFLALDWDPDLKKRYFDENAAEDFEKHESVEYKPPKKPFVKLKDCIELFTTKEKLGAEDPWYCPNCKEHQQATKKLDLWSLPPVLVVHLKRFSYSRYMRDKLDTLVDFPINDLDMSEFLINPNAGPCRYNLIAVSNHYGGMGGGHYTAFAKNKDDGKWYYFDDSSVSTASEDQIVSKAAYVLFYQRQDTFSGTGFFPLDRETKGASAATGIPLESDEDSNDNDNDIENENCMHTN
# How it was run: as §1
# USP16 = USP16 (UniProt Q9Y5T5)
# How it was run: as §1
# USP16, sequence (Q9Y5T5 whole entry, looked up): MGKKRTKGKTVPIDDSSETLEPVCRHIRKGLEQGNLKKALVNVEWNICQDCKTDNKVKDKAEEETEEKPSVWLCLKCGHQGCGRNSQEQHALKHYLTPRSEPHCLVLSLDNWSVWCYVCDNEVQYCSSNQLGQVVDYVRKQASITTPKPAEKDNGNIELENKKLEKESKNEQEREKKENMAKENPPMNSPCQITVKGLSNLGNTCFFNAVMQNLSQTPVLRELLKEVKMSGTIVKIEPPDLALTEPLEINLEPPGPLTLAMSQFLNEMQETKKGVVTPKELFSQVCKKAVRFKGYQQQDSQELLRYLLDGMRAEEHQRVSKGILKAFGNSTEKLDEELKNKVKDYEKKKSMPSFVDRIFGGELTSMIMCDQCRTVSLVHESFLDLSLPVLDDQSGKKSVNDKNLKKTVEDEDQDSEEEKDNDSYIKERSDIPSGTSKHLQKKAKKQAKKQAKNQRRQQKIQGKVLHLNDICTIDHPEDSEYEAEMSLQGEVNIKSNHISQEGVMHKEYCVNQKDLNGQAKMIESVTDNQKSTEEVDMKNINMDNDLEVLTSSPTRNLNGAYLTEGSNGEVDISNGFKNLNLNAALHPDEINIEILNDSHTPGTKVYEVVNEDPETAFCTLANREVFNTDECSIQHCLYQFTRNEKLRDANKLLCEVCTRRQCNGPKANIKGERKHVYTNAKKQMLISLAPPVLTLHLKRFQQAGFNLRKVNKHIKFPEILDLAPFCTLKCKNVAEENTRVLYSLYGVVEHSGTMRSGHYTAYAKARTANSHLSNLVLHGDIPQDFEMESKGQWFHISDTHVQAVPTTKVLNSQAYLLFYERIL
# UCHL1, sequence (P09936 whole entry, looked up): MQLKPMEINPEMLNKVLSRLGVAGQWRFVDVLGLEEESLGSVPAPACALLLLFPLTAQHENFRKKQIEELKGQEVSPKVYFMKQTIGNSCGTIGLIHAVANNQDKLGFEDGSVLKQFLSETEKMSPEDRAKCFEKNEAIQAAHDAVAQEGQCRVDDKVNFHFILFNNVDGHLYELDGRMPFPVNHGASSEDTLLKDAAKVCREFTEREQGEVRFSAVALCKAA
# USP10, sequence (Q14694 whole entry): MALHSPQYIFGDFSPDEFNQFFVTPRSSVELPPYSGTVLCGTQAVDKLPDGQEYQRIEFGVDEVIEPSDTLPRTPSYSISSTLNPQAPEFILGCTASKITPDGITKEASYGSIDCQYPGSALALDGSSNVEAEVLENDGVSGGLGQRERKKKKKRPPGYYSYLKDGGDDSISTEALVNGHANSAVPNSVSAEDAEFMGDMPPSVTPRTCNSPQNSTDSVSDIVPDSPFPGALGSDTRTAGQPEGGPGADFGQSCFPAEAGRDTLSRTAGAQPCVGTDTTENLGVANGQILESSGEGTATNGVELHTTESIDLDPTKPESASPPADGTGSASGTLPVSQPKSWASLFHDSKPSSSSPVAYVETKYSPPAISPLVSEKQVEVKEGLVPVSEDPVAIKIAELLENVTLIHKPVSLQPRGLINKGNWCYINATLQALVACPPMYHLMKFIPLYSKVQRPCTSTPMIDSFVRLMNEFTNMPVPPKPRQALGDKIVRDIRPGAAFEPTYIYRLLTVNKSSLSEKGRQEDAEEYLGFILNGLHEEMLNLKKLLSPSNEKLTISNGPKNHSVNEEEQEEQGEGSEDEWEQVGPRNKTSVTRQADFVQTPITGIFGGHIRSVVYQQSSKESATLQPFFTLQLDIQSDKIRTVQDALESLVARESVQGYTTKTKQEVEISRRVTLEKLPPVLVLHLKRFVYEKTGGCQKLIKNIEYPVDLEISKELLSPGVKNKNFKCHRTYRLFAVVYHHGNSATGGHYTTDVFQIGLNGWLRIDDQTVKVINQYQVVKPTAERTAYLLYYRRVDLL
smiles,measurement,setting,value
CC(NC(=O)CCl)c1ccc2[nH]ncc2c1 (stereo not given),log2 ratio of Biotin-Ahx-Ub-VS probe labelling,OTUD6B,-0.241
same,log2 ratio of Biotin-Ahx-Ub-VS probe labelling,OTUD7B,-1.52 (active)
same,log2 ratio of Biotin-Ahx-Ub-VS probe labelling,PRPF8,-0.0557
same,log2 ratio of Biotin-Ahx-Ub-VS probe labelling,PSMD7,-0.245
same,log2 ratio of Biotin-Ahx-Ub-VS probe labelling,UCHL1,-1.1 (active)
same,log2 ratio of Biotin-Ahx-Ub-VS probe labelling,UCHL3,0.289
same,log2 ratio of Biotin-Ahx-Ub-VS probe labelling,UCHL5,-0.328
same,log2 ratio of Biotin-Ahx-Ub-VS probe labelling,USP10,-0.179
same,log2 ratio of Biotin-Ahx-Ub-VS probe labelling,USP15,-0.271
same,log2 ratio of Biotin-Ahx-Ub-VS probe labelling,USP16,-0.601
